CYP2C19 inh = blockers of cytochrome P450 2C19 activity – biochemical, luminescence, ADME assay, primary screen | P33261 | CYP2C19 Supersomes, luciferin-H EGE luminescence, 30 min | inhibition, % at 5 µM | 96,000 compounds, 21% hits;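 active means CYP2C19 inhibition above a set limit at 5 µM in the primary screen, cut at about 50% in these data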;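 further: plate controls were negative control wells for no effect and 2.5 mM tranylcypromine positive control for full effect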
Target sequence (P33261 whole entry, looked up): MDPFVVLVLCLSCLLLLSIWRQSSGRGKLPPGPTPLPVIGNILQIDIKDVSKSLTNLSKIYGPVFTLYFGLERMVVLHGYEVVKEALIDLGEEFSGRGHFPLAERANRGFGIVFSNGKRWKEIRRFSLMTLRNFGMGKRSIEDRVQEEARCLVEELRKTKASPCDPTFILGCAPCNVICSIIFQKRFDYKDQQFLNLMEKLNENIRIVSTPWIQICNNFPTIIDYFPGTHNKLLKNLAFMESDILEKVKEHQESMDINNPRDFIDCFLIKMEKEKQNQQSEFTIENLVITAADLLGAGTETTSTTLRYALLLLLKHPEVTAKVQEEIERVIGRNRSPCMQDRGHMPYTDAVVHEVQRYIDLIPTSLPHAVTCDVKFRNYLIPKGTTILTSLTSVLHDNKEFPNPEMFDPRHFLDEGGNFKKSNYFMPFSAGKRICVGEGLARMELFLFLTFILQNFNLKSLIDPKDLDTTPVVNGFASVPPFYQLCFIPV
CYP2C9 inh = blockers of cytochrome P450 2C9 activity – biochemical, luminescence, ADME assay, primary screen; CYP2C9 Supersomes, luciferin-H conversion; inhibition, % at 5 µM; 96,000 compounds, 20% hits; AID 777, 2007;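 active means blocking of liver enzyme CYP2C9 beyond about 50% at 5 µM, limit read from the data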
PostGolgi ctrl = growth inhibition of yeast control strain, primary screen, counter-screen for post-Golgi transport modulator project; efflux-deficient yeast background strain, growth absorbance A615, 16 h; 98,000 compounds, 5% hits; AID 738, 2007; inhibition, % at 10 µM
CYP2C9 activ = human CYP2C9 activators, primary screen, biochemical, luminescence | Cytochrome P450 2C9 (Homo sapiens), P11712 | recombinant CYP2C9, luciferin-H conversion; stronger effect = higher value; factor 1 = untreated enzyme, 0 = blocked | activation factor at 5 µM | AID 1024, 2008 | 96,000 compounds, 1.4% hits;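 active means activation factor of 2 or more for CYP2C9 at a 5 µM dose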;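 further: 0 = sulfaphenazole-blocked wells and 1 = vehicle-only wells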
PostGolgi yeast = phenotypic screen on post-Golgi transport, primary screen; post-Golgi transport phenotypic cell assay; inhibition, % at 10 µM; AID 739, 2007; 98,000 compounds, 0.9% hits;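 further: yeast cells grown in 1536-well plates; yeast grown about 18 h at 30C before absorbance read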
CYP2C19 activ = human CYP2C19 activators, primary screen, biochemical, luminescence; recombinant CYP2C19, luciferin-H EGE luminescence; stronger effect = higher value; 0 = fully inhibited enzyme, 1 = untreated enzyme; 96,000 tested, under 10 active; Cytochrome P450 2C19 (Homo sapiens), P33261; activation factor at 5 µM;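 active means activation factor of at least 2 at 5 µM in the primary screen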;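 further: 0 = wells with 2.5 mM tranylcypromine and 1 = vehicle-only wells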
* marks the source's active call; other numbers are inactive results; nt = no result shown. Rows were chosen to be rich in hits. Some 32% of all compounds tested hit in one or more screens of this group. Unless noted, no stated cut-off is given here; in the data, active means inhibition above about 30%; inactive means the rest.

SMILES | CYP2C19 inh | CYP2C9 inh | PostGolgi ctrl | CYP2C9 activ | PostGolgi yeast | CYP2C19 activ
OC(COCC1CC=CCC1)Cn1cnc2ccccc21 (configuration not stated) | 72.1* | 39.4 | 1.3 | 0.6 | 4.2 | 0.3
CCCCCCNc1c(C(=O)OCC)c(=O)[nH]c2ccccc12 | 13.2 | 14.0 | 27.6 | 0.9 | -6.8 | 0.9
CCC1CCCCN1C(=O)CSc1nnc(-c2ccco2)o1 (configuration not stated) | nt | nt | 5.5 | nt | -2.5 | nt
CCc1nc(N)c(C#N)c(-c2ccncc2)c1C | 99.8* | 72.7* | 0.9 | 0.3 | -13.5 | 0
CCC(=O)N(CC)C1=C(O)c2ccccc2C(=O)C1=O | 17.2 | 35.4 | 6.4 | 0.6 | 0.2 | 0.8
COCCCn1c(SCc2ccc(OC)cc2)nc2cc(OC)c(OC)cc2c1=N | 54.7* | 72.3* | 5.2 | 0.3 | 20.1 | 0.5
O=C1C2Sc3[nH]c(=O)sc3C(c3ccccc3)C2C(=O)N1c1ccccc1 (configuration not stated) | 57.2* | 17.9 | 1.5 | 0.8 | 9.7 | 0.4
Cn1c(CCC(=O)Nc2ccc(N3CCOCC3)cc2)nc(=O)c2ccccc21 | 3.6 | 3.8 | 7.4 | 1 | 3.9 | 1
Cn1c(-c2sc3cc(C(F)(F)F)cnc3c2-c2cccnc2)n[nH]c1=S | 11.3 | 49.4 | 1.5 | 0.5 | 1.6 | 0.9
O=C(c1ccco1)N1CCN(S(=O)(=O)N2CCOCC2)CC1 | 8.4 | 0.0 | 6.9 | 1 | 3.2 | 0.9
COc1ccc(CC(=O)NCC2(c3ccc(OC)c(OC)c3)CCOCC2)cc1 | 9.5 | 1.9 | 7.3 | 1 | 0.6 | 0.9
CC(NC(=O)COc1ccc(Oc2ccccc2)cc1)C(=O)O (configuration not stated) | -15.3 | -7.4 | 0.5 | 1.1 | 3.7 | 1.2
COc1ccc(C)cc1NC(=O)CSc1nnc(-c2ccccn2)n1Cc1ccco1 | 45.0 | 40.8 | 21.5 | 0.6 | -1.0 | 0.6
CCCCCCSC1=C(C#N)C(c2ccccc2)CC(=O)N1 (configuration not stated) | 23.0 | 18.3 | 56.6* | 0.8 | 35.8* | 0.8
c1ccc2c(c1)nnn2-c1ncnc2sc3c(c12)CCCC3 | 11.0 | -107.3 | 15.8 | 2.1* | 8.3 | 0.9
CCCn1c(C)nc2c(c1=O)c1nc3ccccc3nc1n2CCC1=CCCCC1 | 29.1 | 32.2 | 23.1 | 0.7 | 4.7 | 0.7
COc1cccc(-c2cc3c(=O)n(-c4ccccc4)c(=S)[nH]c3s2)c1 | -12.8 | 7.2 | 3.0 | 0.9 | 2.6 | 1.1
CCOC(=O)C(C)Sc1cc(CS(=O)(=O)c2ccccc2)nc(-c2ccccc2)n1 (configuration not stated) | 77.0* | 95.8* | 18.4 | 0 | 13.8 | 0.2
O=c1[nH]c2ccccc2n1CCCOc1ccccc1 | 81.6* | 4.6 | 20.8 | 1 | -3.2 | 0.2
O=C(/C=C/Nc1ccccc1)c1ccccc1 | 54.8* | 33.7 | 4.3 | 0.7 | -3.7 | 0.5
Cc1cc(C)nc(/N=C(\N)Nc2cc([N+](=O)[O-])ccc2C)n1 | 15.8 | 8.7 | 17.6 | 0.9 | 1.5 | 0.8
Cc1cc(C(=O)NCCC2=CCCCC2)c(C)o1 | 61.1* | 27.0 | 14.4 | 0.7 | 12.3 | 0.4
CCOCCCNC(=O)C(c1ccc(C)cc1)N(Cc1ccc2c(c1)OCO2)C(=O)c1cnccn1 (configuration not stated) | 16.9 | 0.8 | 12.6 | 1 | 12.8 | 0.8
CC(C)CC(C(=O)N1CCc2ccccc2C1)N1C(=O)c2ccccc2C1=O (configuration not stated) | 33.5 | 24.8 | 12.2 | 0.8 | -1.0 | 0.7
Nc1nnc(SCCOc2ccc(Br)cc2)s1 | 82.2* | 19.2 | 2.7 | 0.8 | -9.2 | 0.2
SMILES | CYP2C19 inh | CYP2C9 inh | PostGolgi ctrl | CYP2C9 activ | PostGolgi yeast | CYP2C19 activ
CCOc1c(OC(C)=O)ccc(/C=C2\N=C(SCC)SC2=O)c1[N+](=O)[O-] | 4.4 | 20.1 | 26.4 | 0.8 | -3.6 | 1
CCCCNC(=O)CCc1nc2cccnc2n1Cc1ccc(OC)cc1 | 41.4 | 22.2 | 1.0 | 0.8 | -8.3 | 0.6
CCC(=O)N1CCCc2cc(S(=O)(=O)N3CCN(C4CCCCC4)CC3)ccc21 | 33.0 | -5.7 | 8.9 | 1.1 | 0.6 | 0.7
CCCC1(c2ccccc2)NC(=O)N(CC(=O)c2[nH]c(C)c(C(=O)OCC)c2C)C1=O (configuration not stated) | 94.5* | 97.5* | 2.5 | 0 | 1.9 | 0.1
C/C(=C\C(=O)c1ccccc1)NCc1ccc(F)cc1 | 34.1 | 4.0 | 7.7 | 1 | 15.3 | 0.7
CCC12CCCN3CCC4(C(=C(C(=O)OC)C1)Nc1ccccc14)C32 (configuration not stated) | 63.4* | 58.2* | 5.6 | 0.4 | 2.3 | 0.4
Nc1nc2nc(-c3ccc(Cl)cc3)cc(C(F)(F)F)n2n1 | 4.7 | 12.5 | 10.9 | 0.9 | -5.7 | 1
O=C(CSCC(=O)Nc1nccs1)Nc1ccccc1 | 23.5 | 18.6 | 6.7 | 0.8 | -0.5 | 0.8
CCOC(=O)C1=C(N)Oc2cc(C)oc(=O)c2C1c1cccnc1 (configuration not stated) | 60.5* | 63.3* | 0.3 | 0.4 | 0.0 | 0.4
COc1ccc(Cc2nnc(SCC(=O)Nc3nc(C)cs3)o2)cc1 | 6.9 | 6.3 | 3.6 | 0.9 | 6.9 | 0.9
Cc1ccc(C)c(Cn2c(C(=O)OC(C)C)cc3c2ccn3C)c1 | 55.1* | 34.9 | 13.9 | 0.7 | -6.3 | 0.4
O=C1c2ccccc2C(=O)N1CSc1nnc2c3ccccc3n(CCc3ccccc3)c2n1 | 31.1 | 40.1 | 7.7 | 0.6 | 8.2 | 0.7
COc1ccc(N(CC(O)Cn2c3ccccc3c3ccccc32)S(=O)(=O)c2ccccc2)cc1 (configuration not stated) | 82.6* | 69.8* | 29.6 | 0.3 | -8.9 | 0.2
CC(OC(=O)c1cc2sccc2n1C)C(=O)NCc1ccc(F)cc1 (configuration not stated) | 78.5* | 74.4* | 12.0 | 0.3 | -4.1 | 0.2
O=C1/C(=C\c2cccs2)N=C(c2cccs2)N1Nc1ccccc1 | 33.9 | 57.8* | 16.9 | 0.4 | 4.4 | 0.7
O=C(NC1CCCCC1)c1noc2c1CCCCC2 | 94.3* | 20.4 | 23.2 | 0.8 | -2.5 | 0.1
CCN(CC)CCNC(=O)Cn1nc(Cc2cccnc2)c2ccccc2c1=O | -0.6 | 14.8 | 0.9 | 0.9 | -5.6 | 1
COC(=O)c1ccccc1NC(=O)CSc1ccccc1 | 95.1* | -27.7 | 11.6 | 1.3 | -6.5 | 0
